MCL1-BIM inh: inhibitors of human MCL1 binding to BIM-BH3 peptide; Q07820; inhibition, % at 10.9 µM; actives 0.68% (n = 320,000); AID 2057; GST-MCL1 / FITC-Bim-BH3 fluorescence polarization;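 active = inhibition above the mean inhibition of all tested compounds plus 3 SD, set per campaign, cut at about 40% in these data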;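 also: 0% = DMSO wells and 100% = unlabeled Bim-BH3 peptide control; higher means more loss of mP so more displacement of Bim peptide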
Mcl1 Noxa PPI: disrupts binding of human Mcl-1 to Noxa peptide; actives 1.5% (n = 220,000); AID 1022; TR-FRET Mcl-1/Noxa peptide binding, 2 h; inhibition, % at 21.7 µM;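 active = compounds that cut the protein-peptide binding signal by more than 50% relative to plate controls in a single-dose test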;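 also: His-tagged Mcl-1 with rhodamine Noxa BH3 peptide and terbium anti-His antibody; 0% = Mcl-1 plus Noxa peptide wells and 100% = peptide-only wells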
Mcl1 Bid PPI: disrupts binding of human Mcl-1 to Bid peptide | inhibition, % at 21.7 µM | TR-FRET Mcl-1/Bid-Dy647 peptide binding, 1536-well | AID 1021 | actives 0.97% (n = 220,000) | Q07820;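 active = compounds that cut the binding signal by more than half at the single screening dose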;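 also: His-tagged Mcl-1 with europium anti-His antibody binding Bid BH3 peptide; 0% = Mcl-1 plus peptide wells and 100% = peptide-only wells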
GLD-1 RNA inh: GLD-1-TGE RNA interaction inhibition (C. elegans); purified GLD-1 + fluorescein TGE RNA, fluorescence polarization; inhibition, % at 5.96 µM; actives 0.44% (n = 320,000); AID 2280;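 active = percent inhibition above a per-plate cutoff, the plate mean of test compounds plus 3 SD, cut at about 30% in these data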;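 also: 0% = DMSO wells with GLD-1 and probe and 100% = wells lacking GLD-1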
Target sequence (Q17339 whole entry, looked up): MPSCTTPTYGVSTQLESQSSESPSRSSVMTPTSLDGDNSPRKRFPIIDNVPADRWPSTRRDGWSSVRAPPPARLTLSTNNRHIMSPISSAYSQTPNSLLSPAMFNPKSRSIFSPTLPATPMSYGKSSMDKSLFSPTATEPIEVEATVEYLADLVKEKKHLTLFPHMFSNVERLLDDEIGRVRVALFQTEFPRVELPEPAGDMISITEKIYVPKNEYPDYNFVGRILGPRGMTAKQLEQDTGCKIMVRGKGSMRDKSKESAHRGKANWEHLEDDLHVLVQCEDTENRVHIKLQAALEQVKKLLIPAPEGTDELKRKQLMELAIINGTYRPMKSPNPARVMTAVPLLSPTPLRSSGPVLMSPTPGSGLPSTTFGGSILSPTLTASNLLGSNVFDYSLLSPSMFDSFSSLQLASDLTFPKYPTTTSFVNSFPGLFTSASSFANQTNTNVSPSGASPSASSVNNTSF
Bim-Mcl-1: human Bim-Mcl-1 interaction inhibition; Q07820; AID 1009; inhibition, % at 10 µM; actives 0.1% (n = 190,000); Bead-based flow cytometry, Bim peptide-Mcl-1 binding; in the data active = inhibition above about 40%;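 also: 0% = no compound tracer wells and 100% = peptide blocker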
BCLXL inh: blocks human Bcl-xL binding to Bim BH3 peptide; Q07817; GST-Bcl-xL / FITC-Bim BH3 peptide fluorescence polarization; inhibition, % at 10.9 µM; actives 0.7% (n = 320,000); AID 2129;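 active = inhibition above the mean of all tested compounds plus 3 SD, cutoff set per campaign, cut at about 30% in these data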;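 also: 0% = DMSO wells and 100% = unlabeled Bim-BH3 peptide competitor; inhibitors lower millipolarization by displacing the labeled peptide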
Bcl-xL conf: Bcl-xL (human) inhibition, MCL1 counter-screen confirmation | shares compounds with MCL1-BIM inh | GST-Bcl-xL / FITC-Bim BH3 peptide FP binding | inhibition, % at 10.9 µM | actives 54% (n = 1,700);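 active = inhibition above a cutoff equal to the mean inhibition of all tested compounds plus 3 SD, cut at about 30% in these data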;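 also: 0% = DMSO wells and 100% = unlabeled Bim BH3 control peptide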
MCL1 inh confirm: MCL1-BIM-BH3 interaction inhibition, confirmation | shares compounds with MCL1-BIM inh | GST-MCL1 / FITC-Bim-BH3 fluorescence polarization | inhibition, % at 10.9 µM | actives 61% (n = 1,700) | AID 2168;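 active = inhibition above the average of all tested compounds plus 3 SD, cut at about 40% in these data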;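 also: 0% = DMSO wells and 100% = unlabeled Bim-BH3 control peptide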
Active calls of the source: *; . = no result given; + = active, no number. An excerpt weighted towards active compounds, which were near 2.3% of everything screened.

SMILES	MCL1-BIM inh	Mcl1 Noxa PPI	Mcl1 Bid PPI	GLD-1 RNA inh	Bim-Mcl-1	BCLXL inh	Bcl-xL conf	MCL1 inh confirm
Cc1ccc2cc(C=C(C#N)C#N)c(Cl)nc2c1	+	1	17	167*	-3	196*	-118	-202
Cc1cc(OC(C)C(=O)NCC(O)c2ccccc2)c2c3c(c(=O)oc2c1)CCC3 (centres undefined)	-4	.	.	-5	.	2	.	.
Cc1ccc(CNCCc2ccc(F)cc2)s1	-4	.	.	-6	.	4	.	.
CCn1c(=O)cc(SCC(=O)N2CCC3(CC2)OCCO3)c2ccccc21	-1	13	-29	-2	0	6	.	.
CN1CCN(c2ccc(S(C)(=O)=O)cc2[N+](=O)[O-])CC1	-5	8	-34	-8	-3	-1	.	.
CN1CCN(c2ccc([N+](=O)[O-])c3no[n+]([O-])c23)CC1	+	-30	-34	141*	.	197*	149*	180*
Nc1c(C(=O)NCC2CCCO2)c2nc3ccccc3nc2n1Cc1ccco1 (centres undefined)	58*	55*	-15	35*	.	57*	7	3
Cc1cccc(OP(=O)(Nc2ccc(F)cc2)Oc2cccc(C)c2)c1	3	-3	-3	-1	0	5	.	.
c1ccc2c(c1)CNc1ccccc1O2	8	2	-40	7	0	5	.	.
O=c1[nH]c(=O)n(CCc2ccccc2)c(O)c1C=NCc1ccc2c(c1)OCO2	-3	-103	67*	1	-1	-6	.	.
O=C1/C(=C\c2cc3c(cc2Cl)OCO3)N2CCC1CC2	3	23	4	4	-4	3	.	.
C#C[C@]1(O)CC[C@H]2[C@@H]3CCC4=Cc5nc6nc7ccccc7n6cc5C[C@]4(C)[C@H]3CC[C@@]21C	60*	.	.	16	.	51*	21	25
O=c1[nH]c(=O)n(-c2ccc(Br)cc2)c(O)c1C=NC(CO)(CO)CO	1	7	-32	2	.	3	.	.
CN1c2ccccc2Oc2ccccc21	10	69*	-11	-6	-5	4	.	.
CN1CCN(c2cccc3c2C(=O)c2ccccc2C3=O)CC1	.	47	-8	.	-6	.	.	.
O=C(CCc1nnc2ccc(NCc3ccccc3Cl)nn12)N1CCC2(CC1)OCCO2	-3	.	.	5	.	3	.	.
CCCCOc1ccc(CC2C(=O)N(C)C(=O)N(C)C2=O)cc1	-8	26	72*	1	-2	-5	.	.
CC(C)CN(CC(C)C)c1ccc(C=C2C(=O)NC(=S)NC2=O)cc1[N+](=O)[O-]	70*	-19	-37	-3	-3	19	42*	97*
CCCOP(=O)(OCCC)C(NC(=O)c1ccccc1)=C(Cl)Cl	4	-8	91*	-1	0	5	.	.
Cc1sc2nc(COC(=O)Cc3ccccc3)[nH]c(=O)c2c1C	-1	10	19	5	0	-5	.	.
O=C1/C(=C\c2ccncc2)N2CCC1CC2	7	4	-20	1	.	-1	.	.
COC(=O)c1ccccc1OP1(=O)COc2ccccc2OC1	7	28	-6	8	0	2	.	.
CNc1ccc2nc3ccccc3[n+](C)c2c1	185*	.	.	30	.	147*	118*	169*
CN1CCN(c2ccc3c(c2)S(=O)(=O)c2ccccc2C3=O)CC1	85*	.	.	8	.	74*	63*	84*
Oc1c(Br)c(Br)c(Br)c(Br)c1Br	73*	.	.	10	.	3	23	55*
CN1CC=C2C(C#N)=C(N)C(C#N)(C#N)C(c3ccncc3)C2C1 (centres undefined)	164*	.	.	88*	8	136*	37*	50*
O=C1/C(=C/c2cc3c(cc2Cl)OCO3)N2CCC1CC2	6	22	-14	54*	-2	4	.	.
O=C1/C(=C\c2ccc(Cl)c(Cl)c2)N2CCC1CC2	4	10	54*	0	.	-3	.	.

From PubChem BioAssay
